The nature of experiment [1]: HepG2 liver cancer cell viability effects, profiling panel, resazurin fluorescence, 24 h, PK04 Diversity Set (AID 1172). The conditions noted are these: higher = more signal. On the technique in general: Alamar Blue is a resazurin reagent that responds to reducing activity.
A short description of experiment [2]: basal S. cerevisiae growth modulation, no modifier, primary screen, OD600, strain BY4716, 24 h, basal condition (AID 1173). The conditions noted are these: OD600, 24 h, higher = more signal, called active from +8 up or from −8 down.
Experiment [3] in a line: MM1S myeloma cell viability, profiling panel, resazurin fluorescence, basal, 24 h, PK04 Diversity Set (AID 1174). To be noted: higher = more signal, called active from +8 up or from −8 down.
Experiment [4] addresses Dihydroorotate dehydrogenase (quinone), mitochondrial (Plasmodium falciparum (isolate 3D7)) (UniProt Q08210). Put plainly: PfDHODH enzyme inhibitors, primary screen, biochemical, C-terminal His tag, absorbance 600 nm (AID 1175).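 Also: recombinant parasite enzyme with a five histidine tag at its C terminus.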 To be noted: DCIP absorbance 600 nm, higher = more signal, called active from +8 up or from −8 down.
A short description of experiment [5]: P. aeruginosa biofilm formation inhibitors, primary screen, strain PAO1, LB-PBS medium, absorbance 600 nm (AID 1176). To be noted: P. aeruginosa PAO1 growth/biofilm, A600, 12 h; higher = more signal.
Experiment [6] can be described thus: S. cerevisiae RM11-1a growth modifiers, primary screen, strain RM11-1a, OD600, basal, 24 h (AID 1177).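 Also: cultures grown under basal conditions with no added stressor.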 The conditions noted are these: OD600, 24 h, higher = more signal, called active from +8 up or from −8 down.
Experiment [7] is described as follows: E. coli acrAB mutant growth effects, primary screen, E. coli filamentation inducers, strain DRC39, OD650, 24 h (AID 1178).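 Also: growth measured as culture turbidity by optical density at 650 nm.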 To be noted: higher = more signal, called active from +8 up or from −8 down.
A short description of experiment [8]: E. coli acrAB mutant growth effects, primary screen, E. coli filamentation inducers, strain DRC39, OD650, 48 h (AID 1179).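 Also: screen aims at cell division blockers that make cells filament.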 The conditions noted are these: E. coli DRC39 delta-acrAB growth, higher = more signal, called active from +8 up or from −8 down.
A short description of experiment [9]: RPMI8226 myeloma cell viability, profiling panel, resazurin fluorescence, basal, 24 h, PK04 Diversity Set (AID 1180).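 Also: RPMI8826 multiple myeloma cell line at 5000 cells per well.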 The conditions noted are these: higher = more signal.
Experiment [10] deals with E3 ubiquitin-protein ligase XIAP (Homo sapiens) (UniProt P98170). The experiment in a line: XIAP binders, primary screen, biophysical, small-molecule microarray, fluorescence 635 nm (AID 1181).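 Also: score merges 667 nm emission and signal to noise over triplicate slides.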 To be noted: small-molecule microarray binding, higher = more signal.
Sequence of E3 ubiquitin-protein ligase XIAP (Homo sapiens) (P98170 whole entry, looked up): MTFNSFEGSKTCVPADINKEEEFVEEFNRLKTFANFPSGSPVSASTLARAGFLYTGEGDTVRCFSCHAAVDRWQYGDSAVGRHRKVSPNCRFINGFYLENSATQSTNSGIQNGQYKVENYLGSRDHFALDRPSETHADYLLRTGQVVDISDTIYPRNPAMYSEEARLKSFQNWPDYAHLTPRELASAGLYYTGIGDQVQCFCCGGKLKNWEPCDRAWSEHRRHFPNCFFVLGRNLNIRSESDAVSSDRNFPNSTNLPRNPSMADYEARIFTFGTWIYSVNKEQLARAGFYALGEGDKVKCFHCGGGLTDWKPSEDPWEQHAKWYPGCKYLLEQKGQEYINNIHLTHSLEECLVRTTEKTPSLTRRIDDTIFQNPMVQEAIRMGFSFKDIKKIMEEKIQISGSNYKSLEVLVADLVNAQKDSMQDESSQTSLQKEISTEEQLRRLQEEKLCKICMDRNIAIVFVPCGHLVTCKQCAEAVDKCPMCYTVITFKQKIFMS
Experiment [11] concerns XIP peptide (Xip251-270) binding. The experiment in a line: small-molecule binders of XIP peptide, primary screen, biochemical, small-molecule microarray, fluorescence 635/667 nm, 0.1 µg/mL protein (AID 1182). To be noted: fluorescent protein binding, 635 nm, higher = more signal, called active from +8 up or from −8 down.
The test system of the next experiment is XIP peptide (Xip251-270). Put plainly: small-molecule binders of XIP peptide, primary screen, biochemical, small-molecule microarray, fluorescence 635/667 nm, 0.5 µg/mL protein (AID 1183). To be noted: small-molecule microarray binding, fluorescence 635 nm; higher = more signal.
The nature of experiment [12]: Plasmodium falciparum growth inhibition, primary screen, strain 3D7, DAPI fluorescence, 100 nL (AID 1184).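 Also: parasites grown inside human red blood cells in medium with human serum.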 The conditions noted are these: P. falciparum 3D7 growth, 3 d, higher = more signal.
The target of experiment [13] is Homeobox protein Hox-A13 (Mus musculus) (UniProt Q62424). The experiment in a line: inhibitors of HoxA13-DNA binding, primary screen, biochemical, fluorescence polarization, labeled oligonucleotide (AID 1185). To be noted: 15 min, higher = more signal, called active from +8 up or from −8 down.
Sequence of Homeobox protein Hox-A13 (Mus musculus) (Q62424 whole entry, looked up): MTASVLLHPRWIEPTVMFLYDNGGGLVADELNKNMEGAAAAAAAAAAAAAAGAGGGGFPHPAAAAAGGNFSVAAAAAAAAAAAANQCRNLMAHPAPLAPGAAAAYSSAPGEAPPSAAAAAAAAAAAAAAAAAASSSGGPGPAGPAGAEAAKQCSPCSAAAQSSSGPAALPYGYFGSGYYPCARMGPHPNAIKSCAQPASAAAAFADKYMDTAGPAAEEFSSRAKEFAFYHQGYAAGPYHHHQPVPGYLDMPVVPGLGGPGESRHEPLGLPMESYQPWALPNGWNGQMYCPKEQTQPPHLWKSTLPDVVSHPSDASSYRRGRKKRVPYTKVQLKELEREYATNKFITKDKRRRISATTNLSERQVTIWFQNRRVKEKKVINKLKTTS
Experiment [14] in a line: inhibitors of hydroxyurea-induced Chk1 phosphorylation, primary screen, imaging, HeLa, phospho-Chk1 antibody, percent positive cells (AID 1186). To be noted: hydroxyurea-induced phospho-Chk1 immunofluorescence imaging, higher = more signal.
Experiment [15] can be described thus: inhibitors of hydroxyurea-induced Chk1 phosphorylation, primary screen, imaging, HeLa, phospho-Chk1 nuclear intensity (AID 1187). The conditions noted are these: hydroxyurea-induced phospho-Chk1 immunofluorescence imaging, higher = more signal.

Calls of active or inactive are those of the source. Unless noted, no rule for the calls is given here.

Sequence of Dihydroorotate dehydrogenase (quinone), mitochondrial (Plasmodium falciparum (isolate 3D7)) (Q08210 whole entry, looked up): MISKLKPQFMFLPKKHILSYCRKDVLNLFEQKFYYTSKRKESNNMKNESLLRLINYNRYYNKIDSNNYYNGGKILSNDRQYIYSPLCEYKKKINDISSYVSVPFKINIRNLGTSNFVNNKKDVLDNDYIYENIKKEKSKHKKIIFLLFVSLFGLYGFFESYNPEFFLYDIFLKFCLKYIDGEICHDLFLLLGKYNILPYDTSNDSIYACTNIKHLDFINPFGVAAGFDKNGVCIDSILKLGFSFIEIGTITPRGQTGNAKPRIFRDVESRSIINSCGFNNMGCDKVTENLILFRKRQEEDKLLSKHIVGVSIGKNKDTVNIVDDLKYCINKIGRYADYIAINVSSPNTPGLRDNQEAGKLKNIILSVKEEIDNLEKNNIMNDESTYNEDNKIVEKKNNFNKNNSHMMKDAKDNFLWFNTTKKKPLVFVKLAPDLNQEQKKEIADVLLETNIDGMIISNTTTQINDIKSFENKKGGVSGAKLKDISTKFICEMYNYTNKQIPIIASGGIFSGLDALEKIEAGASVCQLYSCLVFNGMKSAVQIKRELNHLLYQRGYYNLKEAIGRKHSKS

Regarding `COC(=O)c1cccc([C@H]2OC(=CC(=O)OC(C)C)C[C@@H](c3cccc(C(=O)OC)c3)O2)c1`, the z-score in experiment [1] was -0.674; in experiment [2] it was -2.43 (inactive); in experiment [3], -0.799 (inactive); in experiment [5], 0.188 (inactive); in experiment [6], -0.258 (inactive); in experiment [7], -0.435 (inactive). The z-score in [8] was -0.0196 (inactive); in experiment [9] it was 0.0732; in [12], -0.832; in experiment [13], -4.13 (inactive); in experiment [14] it was -0.504 (inactive); in experiment [15] it was -1.39 (inactive). Besides, the composite z-score is -0.351 (inactive) in experiment [4], 0.378 in [10], 0.308 (inactive) in experiment [11] and 0.713 in the experiment on XIP peptide (Xip251-270).

For `O=C(NCc1ccc(F)cc1)[C@H]1C[C@H]2C(=O)N3CCC[C@H]3C(=O)N2[C@H]1c1ccc(O)cc1`, the z-score in experiment [1] was -0.388; in [2], -0.542 (inactive); in experiment [3], 0.698 (inactive); in [5], 2.39 (inactive); in [6], -0.795 (inactive); in [7] it was 0.639 (inactive). Moreover, the z-score in experiment [8] was -0.545 (inactive); in [9], 0.379; in experiment [12], -1.21; in experiment [13] it was 1.55 (inactive); in [14], -0.717 (inactive); in experiment [15] it was -0.415 (inactive). The composite z-score in experiment [4] is -1.47 (inactive); in [10], 0.33; in experiment [11], -0.0173 (inactive); in the experiment on XIP peptide (Xip251-270), 0.702.

In the case of `C=CCNC(=O)[C@H]1[C@@H]2C(=O)O[C@@H](c3ccccc3)[C@@H](c3ccccc3)N2[C@@H](c2ccccc2OCCO)[C@]12C(=O)N(C(=O)OCCOC)c1ccc(C#Cc3ccc(OC)cc3)cc12`, the z-score in [1] was -0.345; in experiment [2], 1.19 (inactive); in [3] it was -0.637 (inactive); in [5], 2.23 (inactive); in experiment [6], 3.16 (inactive); in [7], -0.604 (inactive). The z-score in [8] was 0.582 (inactive); in [9], -1.17; in experiment [12], -2.16; in experiment [13], -0.0717 (inactive); in [14] it was 0.0629 (inactive); in [15], 0.539 (inactive). Besides, the composite z-score in [4] is -0.306 (inactive); in experiment [10], -0.113; in [11], 0.559 (inactive); with XIP peptide (Xip251-270), 0.807.

On to `CC1CC/C=C\[C@H]2OC34C=CCN(c5ccc(Cl)cc5)C(=O)[C@H]3N(CCCCCCO)C(=O)[C@]4(C)C2C(=O)O1` (some centres not stated), for which the z-score in [1] was 0.25; in experiment [2], -0.257 (inactive); in experiment [3], 0.722 (inactive); in experiment [5], -0.801 (inactive); in [6], 0.268 (inactive); in experiment [7] it was 0.251 (inactive). In addition, the z-score was 0.732 (inactive) in [8]; 0.485 in experiment [9]; 0.955 in experiment [12]; -5.35 (inactive) in experiment [13]; -0.517 (inactive) in [14]; -0.187 (inactive) in experiment [15]. The composite z-score in [4] was -1.1 (inactive); in [10], 1.65; in [11] it was 0.675 (inactive); in the experiment on XIP peptide (Xip251-270), 0.265.

With `CN(C)CCCC[C@@H]1NC(=O)[C@H]2C[C@@H](C(=O)O)[C@@H](c3ccc(O)cc3)N2C1=O`, the z-score in experiment [1] is -0.401; in [2], -1.23 (inactive); in [3], 0.41 (inactive); in experiment [5] it was 1.5 (inactive); in [6] it was -0.304 (inactive); in experiment [7], 0.679 (inactive). Further, the z-score was -0.454 (inactive) in experiment [8]; -0.34 in experiment [9]; -0.947 in experiment [12]; -1.63 (inactive) in [13]; 0.7 (inactive) in [14]; 0.571 (inactive) in experiment [15]. Further, the composite z-score in [4] was -0.676 (inactive); in experiment [10] it was 2.02; in [11], 3.67 (inactive); in the experiment on XIP peptide (Xip251-270), 0.843.

`[N-]=[N+]=Nc1ccccc1C[C@@]1(C(=O)NCC(O)CO)N=C(c2ccc(OCCCO)cc2)O[C@@H]1c1ccccc1` (some centres not stated): the z-score is 0.559 in [1]; -2.46 (inactive) in experiment [2]; 0.33 (inactive) in experiment [3]; -0.456 (inactive) in [5]; 0.302 (inactive) in experiment [6]; 0.443 (inactive) in experiment [7]. Besides, the z-score is -0.0622 (inactive) in experiment [8]; 0.0762 in experiment [9]; -1.45 in [12]; -5.72 (inactive) in experiment [13]; -0.416 (inactive) in experiment [14]; -0.145 (inactive) in [15]. Also, the composite z-score was 0.303 (inactive) in experiment [4], 0.0049 in experiment [10], 0.105 (inactive) in [11] and 0.75 in the experiment on XIP peptide (Xip251-270).

Consider `C=CCNC(=O)[C@H]1[C@@H]2C(=O)O[C@@H](c3ccccc3)[C@@H](c3ccccc3)N2[C@@H](c2ccc(OCCO)cc2)[C@]12C(=O)Nc1ccccc12`, for which the z-score in experiment [1] was 0.429; in [2], 0.997 (inactive); in [3], 1.13 (inactive); in [5] it was -0.172 (inactive); in experiment [6] it was 1.69 (inactive); in [7] it was 0.237 (inactive). Further, the z-score in experiment [8] was -0.564 (inactive); in [9] it was 0.608; in experiment [12] it was -0.541; in [13] it was -5.26 (inactive); in [14] it was 0.286 (inactive); in experiment [15], 0.595 (inactive). For the same molecule, the composite z-score in [4] was -0.26 (inactive); in [10] it was 0.347; in [11], 1.43 (inactive); in the experiment with XIP peptide (Xip251-270), 0.57.

(Values after PubChem BioAssay.)
